Each structure is given as a SMILES string. Whole data set: some 1,600 compounds, median “plate-normalized OD600 growth (mean of duplicates)” near 0.31, cut for the lowest 2% near 0.23. Only a selection was taken, and the lowest values are over-represented in it overall.

This experiment relates to Escherichia coli BW25113. The experiment in a line: plate-normalized OD600 growth (mean of duplicates) (OD600 (normalized)); higher = more growth (less inhibition). To be noted: 10 µM. As for the experimental part:
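E. coli BW25113 in LB (100 µl, 96-well, no shaking) was exposed to 10 µM of each compound (here the ChemBridge subset of a ~30,000-member library) and grown at 37°C for 24 h or 15°C for 48 h, in duplicate. Growth was read as OD600 and the duplicate ODs were normalized across screening plates to correct plate-to-plate variation.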

Regarding `Cc1c(C(=O)NC2CCCC2)cccc1[N+](=O)[O-]`, the “plate-normalized OD600 growth” value is 0.252 (temperature: 15°C, 48 h) and 0.636 (temperature: 37°C, 24 h).
In the same order, the values of `CC(C)CS(=O)(=O)c1cccs1` are 0.253 and 0.616.
Take `Cc1ccc(NCc2ccc([N+](=O)[O-])cc2)cc1C`: the “plate-normalized OD600 growth” value reads like this: (temperature: 15°C, 48 h) 0.237; (temperature: 37°C, 24 h) 0.605.
The matching figures for `O=C(CN1CCCCC1)NC12CC3CC(CC(C3)C1)C2`: 0.274 and 0.65.
In the case of `O=C1c2ccccc2C(=O)N1c1nccs1`, the “plate-normalized OD600 growth” value runs as follows: (temperature: 15°C, 48 h) 0.239; (temperature: 37°C, 24 h) 0.622.
For `CCN(CC)CCCOc1ccc(C)cc1`, the “plate-normalized OD600 growth” value came out at 0.255 (temperature: 15°C, 48 h) and 0.632 (temperature: 37°C, 24 h).
In the same order, the values of `COc1cc(OC)cc(C(=O)Nc2cccc(C)c2C)c1` are 0.253 and 0.63.
The matching figures for `Cc1ccc(-c2nc3ccccc3[nH]2)cc1N`: 0.222 and 0.616.
In the same order, the values of `COc1ccc(NC(=O)c2ccccc2Br)c(OC)c1` are 0.258 and 0.615.
For the molecule `Cn1c(C=O)nc2cc([N+](=O)[O-])ccc21`, the “plate-normalized OD600 growth” value (temperature: 15°C, 48 h) is 0.241 and the “plate-normalized OD600 growth” value (temperature: 37°C, 24 h) is 0.625.
As for `CCOc1ccc(C(=O)Nc2ccc(S(=O)(=O)Nc3nccs3)cc2)cc1`, the “plate-normalized OD600 growth” value is, setting by setting: (temperature: 15°C, 48 h) 0.241; (temperature: 37°C, 24 h) 0.613.
The matching figures for `CC(=O)NC(Cc1ccccc1)Cc1ccccc1`: 0.248 and 0.608.
For the molecule `O=C(CC1Nc2ccccc2NC1=O)Nc1ccccc1` (stereo not drawn), the “plate-normalized OD600 growth” value runs as follows: (temperature: 15°C, 48 h) 0.24; (temperature: 37°C, 24 h) 0.597.
For `c1ccc(CN2C3=NCCCN3c3ccccc32)cc1`, the “plate-normalized OD600 growth” value was 0.249 (temperature: 15°C, 48 h) and 0.625 (temperature: 37°C, 24 h).
As to `O=C(Nc1ccc(Br)cc1)c1cccnc1`, the “plate-normalized OD600 growth” value by setting is: (temperature: 15°C, 48 h) 0.244; (temperature: 37°C, 24 h) 0.633.
As for `CCC1CCC(NCc2cccc(OC)c2OC)CC1` (stereo not drawn), the “plate-normalized OD600 growth” value (temperature: 15°C, 48 h) stood at 0.253 and the “plate-normalized OD600 growth” value (temperature: 37°C, 24 h) was 0.603.
In the same order, the values of `Cc1nonc1NC(=O)Nc1ccncc1` are 0.18 and 0.615.
In the same order, the values of `CN(C)c1ccc(CN2CCc3c([nH]c4ccccc34)C2)cc1` are 0.275 and 0.622.
In the case of `C=CCNc1nc(-c2ccncc2)cs1`, the “plate-normalized OD600 growth” value (temperature: 15°C, 48 h) stood at 0.236 and the “plate-normalized OD600 growth” value (temperature: 37°C, 24 h) turned out to be 0.589.
With `O=C(O)c1ccc(S(=O)(=O)c2ccc(O)cc2)cc1`, the “plate-normalized OD600 growth” value was determined as 0.247 (temperature: 15°C, 48 h) and 0.592 (temperature: 37°C, 24 h).
On to `Cc1cccc(N2C(=O)CC(N3CCN(Cc4ccccc4)CC3)C2=O)c1` (stereo not drawn), for which the “plate-normalized OD600 growth” value (temperature: 15°C, 48 h) was found to be 0.254 and the “plate-normalized OD600 growth” value (temperature: 37°C, 24 h) was determined as 0.616.
Turning to `CC(=O)c1sc(Nc2ccc(Oc3ccccc3)cc2)nc1C`, the “plate-normalized OD600 growth” value reads like this: (temperature: 15°C, 48 h) 0.223; (temperature: 37°C, 24 h) 0.607.
In the case of `CC1CCCC(C)N1C(=O)c1ccc(Br)cc1` (stereo not drawn), the “plate-normalized OD600 growth” value (temperature: 15°C, 48 h) was 0.25 and the “plate-normalized OD600 growth” value (temperature: 37°C, 24 h) is 0.617.
Consider `CCN(CC)CCOc1ccccc1Br`, for which the “plate-normalized OD600 growth” value was 0.233 (temperature: 15°C, 48 h) and 0.621 (temperature: 37°C, 24 h).
In the case of `O=C(O)CSc1ccc(Br)cc1`, the “plate-normalized OD600 growth” value (temperature: 15°C, 48 h) is 0.222 and the “plate-normalized OD600 growth” value (temperature: 37°C, 24 h) turned out to be 0.609.
In the same order, the values of `CCCN(CCO)Cc1ccccc1F` are 0.235 and 0.589.
Regarding `Cc1nnc(Sc2ccc(C=O)o2)s1`, the “plate-normalized OD600 growth” value (temperature: 15°C, 48 h) stood at 0.227 and the “plate-normalized OD600 growth” value (temperature: 37°C, 24 h) came to 0.604.
Turning to `O=[N+]([O-])c1ccc(CNC2CCCC2)cc1`, the “plate-normalized OD600 growth” value (temperature: 15°C, 48 h) turned out to be 0.254 and the “plate-normalized OD600 growth” value (temperature: 37°C, 24 h) was found to be 0.621.
For `CCCCOc1ccc(C2(C)CC(=O)NC2=O)cc1` (stereo not drawn), the “plate-normalized OD600 growth” value (temperature: 15°C, 48 h) is 0.258 and the “plate-normalized OD600 growth” value (temperature: 37°C, 24 h) was found to be 0.634.
As for `CCSc1sc(CC)cc1C(N)=O`, the “plate-normalized OD600 growth” value by setting is: (temperature: 15°C, 48 h) 0.239; (temperature: 37°C, 24 h) 0.621.
In the same order, the values of `O=C(CC1Nc2ccccc2NC1=O)Nc1ccc(Cl)cc1` (stereo not drawn) are 0.215 and 0.6.
Consider `Cn1cccc1C1Nc2ccccc2NC2=C1C(=O)CC(C)(C)C2` (stereo not drawn), for which the “plate-normalized OD600 growth” value was found to be 0.222 (temperature: 15°C, 48 h) and 0.609 (temperature: 37°C, 24 h).
In the same order, the values of `Cc1nc(N)sc1-c1csc(Nc2ccc(O)cc2)n1` are 0.239 and 0.621.
In the same order, the values of `CCOc1cc(/C=C(\C#N)c2nc(-c3ccc(OC)cc3)cs2)ccc1O` are 0.262 and 0.615.
The matching figures for `Cc1n[nH]c(C)c1CCCCOc1ccc(Br)cc1`: 0.216 and 0.601.
Regarding `Brc1ccc(CN2CCN(c3ccccn3)CC2)cc1`, the “plate-normalized OD600 growth” value is, setting by setting: (temperature: 15°C, 48 h) 0.267; (temperature: 37°C, 24 h) 0.614.
In the same order, the values of `CC(=O)N1c2ccccc2NC2=C(C(=O)CC(C)(C)C2)C1c1cccn1C` (stereo not drawn) are 0.253 and 0.612.
Turning to `CC1(C)CC(=O)C=C(Nc2ccc(F)c(F)c2)C1`, the “plate-normalized OD600 growth” value by setting is: (temperature: 15°C, 48 h) 0.247; (temperature: 37°C, 24 h) 0.617.
In the same order, the values of `N#CSCCCCOc1ccccc1Cl` are 0.251 and 0.605.
In the same order, the values of `COc1cc2c(cc1NC(=O)C(Cl)Cl)oc1ccccc12` are 0.232 and 0.619.
As to `COc1ccc(NCc2ccc(C)s2)cc1OC`, the “plate-normalized OD600 growth” value runs as follows: (temperature: 15°C, 48 h) 0.244; (temperature: 37°C, 24 h) 0.604.
In the same order, the values of `Cc1ccc(NC(=O)c2c(O)c3ccccc3[nH]c2=O)c(C)c1` are 0.27 and 0.648.
Consider `O=C(Nc1nc(/C=C/c2ccccc2)[nH]c(=O)n1)NS(=O)(=O)c1ccccc1Cl`, for which the “plate-normalized OD600 growth” value came to 0.249 (temperature: 15°C, 48 h) and 0.587 (temperature: 37°C, 24 h).
In the same order, the values of `c1cncc(-c2nc3c4c5c(sc4ncn3n2)CCCC5)c1` are 0.261 and 0.628.
As to `Cc1ccc(OCCCCc2c(C)n[nH]c2C)cc1`, the “plate-normalized OD600 growth” value is, setting by setting: (temperature: 15°C, 48 h) 0.276; (temperature: 37°C, 24 h) 0.62.
The matching figures for `COc1cccc(-c2nc(Cc3ccc(Cl)cc3)no2)c1`: 0.253 and 0.601.
As to `COc1ccc(N/C=C(/c2cc(O)ccc2O)[N+](=O)[O-])cc1`, the “plate-normalized OD600 growth” value reads like this: (temperature: 15°C, 48 h) 0.255; (temperature: 37°C, 24 h) 0.624.
For the molecule `CC1(C)CC(=O)C2=C(C1)Nc1ccccc1NC2c1ccccc1F` (stereo not drawn), the “plate-normalized OD600 growth” value by setting is: (temperature: 15°C, 48 h) 0.25; (temperature: 37°C, 24 h) 0.618.
In the same order, the values of `Cc1cc(C)n(C(=O)c2ccccc2F)n1` are 0.251 and 0.635.
The matching figures for `Cc1cc(C)n(C(=O)c2ccc(Cl)cc2)n1`: 0.256 and 0.636.
On to `CC1(C)CC(=O)C2=C(C1)Nc1ccccc1NC2c1ccc([N+](=O)[O-])s1` (stereo not drawn), for which the “plate-normalized OD600 growth” value is, setting by setting: (temperature: 15°C, 48 h) 0.231; (temperature: 37°C, 24 h) 0.604.
For the molecule `CCOC(=O)N1CCN(Cc2c(F)cccc2F)CC1`, the “plate-normalized OD600 growth” value was found to be 0.263 (temperature: 15°C, 48 h) and 0.656 (temperature: 37°C, 24 h).
The matching figures for `CCCc1noc2c1C(=O)CC(C)(C)C2`: 0.261 and 0.622.
With `COc1cc(C)c(N)cc1C(C)C`, the “plate-normalized OD600 growth” value (temperature: 15°C, 48 h) was found to be 0.226 and the “plate-normalized OD600 growth” value (temperature: 37°C, 24 h) is 0.6.
In the same order, the values of `CN1CCCC1CCNC1CC2CCC1C2` (stereo not drawn) are 0.299 and 0.637.
Consider `O=C(c1ccc(Br)o1)N1CCN(c2ccc([N+](=O)[O-])cc2)CC1`, for which the “plate-normalized OD600 growth” value runs as follows: (temperature: 15°C, 48 h) 0.262; (temperature: 37°C, 24 h) 0.622.
With `Cc1ccc(-c2csc(Nc3ccc(F)cc3)n2)cc1C`, the “plate-normalized OD600 growth” value is, setting by setting: (temperature: 15°C, 48 h) 0.218; (temperature: 37°C, 24 h) 0.604.
As for `N#Cc1c(N)nc2c(c1-c1ccco1)CCCCCC2`, the “plate-normalized OD600 growth” value runs as follows: (temperature: 15°C, 48 h) 0.249; (temperature: 37°C, 24 h) 0.615.
Consider `CCCCOc1ccc(CN2CCN(CCOCCO)CC2)cc1`, for which the “plate-normalized OD600 growth” value was determined as 0.216 (temperature: 15°C, 48 h) and 0.626 (temperature: 37°C, 24 h).
With `Cc1ccc(OCCCNC(C)(C)C)cc1`, the “plate-normalized OD600 growth” value reads like this: (temperature: 15°C, 48 h) 0.244; (temperature: 37°C, 24 h) 0.608.
On to `O=S(=O)(c1ccc(Cl)c(Cl)c1)N1CCCCC1`, for which the “plate-normalized OD600 growth” value was found to be 0.252 (temperature: 15°C, 48 h) and 0.619 (temperature: 37°C, 24 h).
The matching figures for `COc1ccc(NC(=O)Nc2ccc(F)c(Cl)c2)cc1`: 0.283 and 0.58.
`CCN(CC)CCCOc1ccc([N+](=O)[O-])cc1`: the “plate-normalized OD600 growth” value by setting is: (temperature: 15°C, 48 h) 0.246; (temperature: 37°C, 24 h) 0.624.
As for `CC(C)NCC(=O)NC12CC3CC(CC(C3)C1)C2`, the “plate-normalized OD600 growth” value runs as follows: (temperature: 15°C, 48 h) 0.266; (temperature: 37°C, 24 h) 0.656.
The matching figures for `COc1ccc(S(=O)(=O)N2CCCC2)cc1`: 0.219 and 0.612.
In the same order, the values of `CC1(C)CC(n2c(NN)nc3c(c2=O)C2(CCCCC2)Cc2ccccc2-3)CCO1` (stereo not drawn) are 0.255 and 0.631.
In the same order, the values of `COc1ccc(Cl)cc1NC(=O)c1ccccc1Br` are 0.222 and 0.627.
As for `CCOc1ccc(-c2ncnn2-c2ccc([N+](=O)[O-])cc2)cc1`, the “plate-normalized OD600 growth” value is, setting by setting: (temperature: 15°C, 48 h) 0.222; (temperature: 37°C, 24 h) 0.625.
The matching figures for `COc1ccc(CNCCC2CCOC(C)(C)C2)cc1` (stereo not drawn): 0.263 and 0.65.

For the origin of these results see the supplement of paper PMC4371806.
